# Test results taken from the supplement of paper PMC12067926.
# Test system: Bacillus 1 (Bacillus foraminis)
# Experiment: relative growth (AUC of 72 h growth curve relative to DMSO control, dAUC) (ratio); higher = more growth (less inhibition), active = hit call of the paper
# Details: 20 µM;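 active = growth AUC significantly below the DMSO wells by Dunnett test; inactive = the rest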
# Method: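 Environmental bacterial isolates (Iceland stream sediment and Silwood Park soil) and whole stream-sediment communities were grown in LB from a 1:100 dilution with each pesticide at 20 µM (1% DMSO). A600 was read hourly for 72 h and the area under a spline-fitted growth curve (AUC) was computed. dAUC is the mean AUC of 3 biological replicates divided by the mean AUC of the DMSO controls. Significance was tested by Dunnett's test against the DMSO control.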
row,Compound,relative growth
1,N#CC(CCc1ccc(Cl)cc1)(Cn1cncn1)c1ccccc1 (stereo not given),0.836 (inactive)
2,COCC(=O)N(c1c(C)cccc1C)[C@H](C)C(=O)OC,1.06 (inactive)
3,Oc1ccccc1-c1ccccc1,0.868 (inactive)
4,Cc1ccc(/N=C/N(C)/C=N/c2ccc(C)cc2C)c(C)c1,1.01 (inactive)
5,COc1ccc(-c2ccccc2)cc1NNC(=O)OC(C)C,1.03 (inactive)
6,N#Cc1c(Cl)c(Cl)c(Cl)c(C#N)c1Cl,0.955 (inactive)
7,CC1(C)[C@H](C(=O)O[C@H](C#N)c2cccc(Oc3ccccc3)c2)[C@@H]1C=C(Br)Br,1.1 (inactive)
8,CC1(C(=O)Nc2ccc(O)c(Cl)c2Cl)CCCCC1,1.01 (inactive)
9,CCCCOC(=O)[C@H](C)Oc1ccc(Oc2ccc(C#N)cc2F)cc1,1.07 (inactive)
10,CCc1cccc(C)c1N(C(=O)CCl)[C@@H](C)COC,1.06 (inactive)
11,N#Cc1cc(Br)c(O)c(Br)c1,0.916 (inactive)
12,CSc1nc(NC(C)C)nc(NC(C)C)n1,0.945 (inactive)
13,CCNC(=O)NC(=O)/C(C#N)=N/OC,1.04 (inactive)
14,COC(=O)c1ccccc1S(=O)(=O)NC(=O)Nc1nc(C)nc(OC)n1,1.05 (inactive)
15,O=C(NC(=O)c1c(F)cccc1F)Nc1ccc(Cl)cc1,1.05 (inactive)
16,COc1cc(OC)nc(NC(=O)NS(=O)(=O)c2ncccc2C(=O)N(C)C)n1,1.08 (inactive)
17,CC1(C)[C@H](/C=C(\Cl)C(F)(F)F)[C@@H]1C(=O)OC(C#N)c1cccc(Oc2ccccc2)c1 (stereo not given in full),1.05 (inactive)
18,O=[N+]([O-])/N=C1\NCCN1Cc1ccc(Cl)nc1,1.06 (inactive)
19,N#Cc1sc2c(=O)c3ccccc3c(=O)c=2sc1C#N,0.97 (inactive)
20,CC(C)OC(=O)Nc1cccc(Cl)c1,1.15 (inactive)

row,Compound,relative growth
1,CCOC(=O)CC(SP(=S)(OC)OC)C(=O)OCC (stereo not given),1.05 (inactive)
2,N#Cc1nn(-c2c(Cl)cc(C(F)(F)F)cc2Cl)c(N)c1[S+]([O-])C(F)(F)F (stereo not given),1.01 (inactive)
3,COC(=O)NC(=S)Nc1ccccc1NC(=S)NC(=O)OC,0.942 (inactive)
4,CNC(=O)/C=C(\C)OP(=O)(OC)OC,0.96 (inactive)
5,CCOC(=O)OC1=C(c2cc(C)ccc2C)C(=O)N[C@]12CC[C@@H](OC)CC2,1.03 (inactive)
6,COCC(=O)N(c1c(C)cccc1C)C(C)C(=O)OC (stereo not given),1.11 (inactive)
7,CCCC(Cn1cncn1)c1ccc(Cl)cc1Cl (stereo not given),1.1 (inactive)
8,Nc1c(Cl)c(F)nc(OCC(=O)O)c1Cl,1.02 (inactive)
9,C[N+](C)(C)CCCl,0.969 (inactive)
10,CCCCN(CCCC)SN(C)C(=O)Oc1cccc2c1OC(C)(C)C2,1.03 (inactive)
11,COc1cc(C)c(C(=O)c2c(OC)ccc(Br)c2C)c(OC)c1OC,1.03 (inactive)
12,CCCC1COC(Cn2cncn2)(c2ccc(Cl)cc2Cl)O1 (stereo not given),0.942 (inactive)
13,COP(=S)(OC)SCN1C(=O)c2ccccc2C1=O,1.04 (inactive)
14,N#Cc1c[nH]cc1-c1cccc2c1OC(F)(F)O2,0.935 (inactive)
15,O=C(O)c1nc(Cl)ccc1Cl,0.984 (inactive)
16,COCC(C)N(C(=O)CCl)c1c(C)csc1C (stereo not given),0.948 (inactive)
17,CCCCCCCCCCCCNC(=N)N,0.691 (active)
18,CS(=O)(=O)NC(=O)c1cc(Oc2ccc(C(F)(F)F)cc2Cl)ccc1[N+](=O)[O-],1.04 (inactive)
19,CCc1nn(C)c(C(=O)NCc2ccc(Oc3ccc(C)cc3)cc2)c1Cl,1.05 (inactive)
20,CCOP(=S)(OCC)Oc1nc(Cl)c(Cl)cc1Cl,1.07 (inactive)
